An excerpt weighted towards active compounds, which were near 6.5% of everything screened.
TGFb inhibitor = TGF-b pathway inhibition. HepG2 CAGA-GFP TGF-b/SMAD3 reporter, GFP fluorescence, 18 h; TGF-beta stimulated, 500 pg/mL final. Potency, µM (titrated, usually from 46.1 µM), for the others: top-dose activity, negative = inhibition, most hits filed as inhibitors. 410,000 compounds, 1.2% hits; further: potency means the concentration at half of the fitted maximal effect; on the % scale 0 is the no-effect control and ±100 the full control effect; nearly all actives have a fitted effect of over 65% in size
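Inhibition of TGF-beta-driven CAGA-GFP reporter expression in HEPG2 cells is measured by cellular GFP fluorescence after 18 h stimulation with 500 pg/mL recombinant TGF-beta in 1% FBS medium at 37 degrees C.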
Giardia killer = kills Giardia lamblia | Giardia lamblia trophozoite viability | activity change, % at 7.66 µM, hits read low | 340,000 compounds, 0.15% hits | AID 540267; in the data active means activity change below about -80%; inconclusive means between about -30% and that limit;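 further: parasites exposed to compound for two days anaerobically before the ATP read; on the % scale 0 is the no-effect control and ±100 the full control effect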
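Luminescence from cellular ATP indicates surviving trophozoites (100 cells/well) following 48 hrs anaerobic compound treatment at 37 deg C; signal develops 15-30 min at room temperature.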
HT1080-NT tox = kills 2HG-producing HT-1080-NT fibrosarcoma cells; 360,000 compounds, 1.6% hits; AID 686970; HT-1080-NT fibrosarcoma viability, CellTiter-Glo ATP luminescence, 48 h; Potency, µM (highest dose often 46.1 µM), for inactives: at the highest dose activity, negative = less viability, hits mostly cytotoxic;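 further: NT is the 2HG producing partner of a matched IDH1 knockdown line; potency means the concentration at half of the fitted maximal effect; 0% = DMSO-treated cells and -100% = media-only wells without cells; nearly all actives have a fitted effect of over 55% in size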
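A 48-hour cytotoxicity screen used HT-1080-NT cells plated 2 hours before compound delivery. ATP-based CellTiter-Glo luminescence measured viability, normalized to DMSO and no-cell controls.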
IL1B secr inh = inflammasome signaling inhibition, IL-1 beta readout; activity change, % at 57.5 µM; 360,000 compounds, 4.7% hits; THP-1 LPS/ATP IL-1B secretion, AlphaLISA, 16 h; stronger effect = lower value; in the data active means activity change below about -50%; inconclusive means mostly about -30% to -49%; further: on the % scale 0 is the no-effect control and ±100 the full control effect
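Secreted IL-1B measured by AlphaLISA bead assay after 16 h compound exposure of THP-1 cells; compounds (final up to 57.5 uM) added 1 h before LPS (250 ng/mL) and ATP (1.25 mM) stimulation; lower signal means less secretion.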
HT1080 IDH1KD tx = HT-1080 IDH1 knockdown cell toxicity (counter line); 360,000 compounds, 2% hits; AID 686971; HT-1080 IDH1 knockdown viability, ATP luminescence, 48 h; Potency, µM (doses to about 46.1 µM), without a hit: at the highest dose activity, negative = toxicity, actives largely listed as cytotoxic;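 further: potency means the concentration at half of the fitted maximal effect; 0% = DMSO wells and -100% = cell-free medium wells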
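Viability of IDH1-knockdown HT-1080 fibrosarcoma cells was assessed by CellTiter-Glo after 48 h at 37 °C with titrated compound; concentration-effect curves were classified by fit quality and response size.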
HepG2 viability = HepG2 cytotoxicity, counter-screen for TGF-b inhibitors. 410,000 compounds, 0.76% hits. HepG2 CAGA-GFP viability, ATP luminescence, 18 h. AID 588856. Potency, µM (titrated, usually from 46.1 µM), inactives show at the top dose activity change, negative = cytotoxicity, most hits filed as cytotoxic; further: potency means the concentration at half of the fitted maximal effect
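CellTiter-Glo luminescence gave cytotoxicity after 18 hours at 37 degrees C. The cells were HepG2 CAGA-GFP in 1% FBS DMEM, stimulated with 500 pg/mL TGF-beta after compound addition. %Activity was normalised to no-cell wells (complete cell-killing) and DMSO (no toxicity), and curves were fitted and classified.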
* marks the source's active call; other numbers are inactive results; u = inconclusive; x = no result shown; ! = repeats disagree. Unless noted, the call rests on the fitted dose curve; in most records, active means well fitted curve in the direction sought with a large enough effect; inconclusive means small, poorly fitted or top-dose-only effect, or another doubt; inactive means no such curve, though single readings can be large; an effect the other way counts as inactive or inconclusive.

SMILES	TGFb inhibitor	Giardia killer	HT1080-NT tox	IL1B secr inh	HT1080 IDH1KD tx	HepG2 viability
Cc1ccc(S(=O)(=O)N2CCCCC2)cc1NC(=O)Nc1ccc(Cl)cc1Cl	u	-16	7%	-8	7%	-8%
Cc1ccc(-c2cc(-c3ccccc3)cc(-c3ccccc3)[n+]2-c2ccc(C(=O)O)cc2)cc1	18%	-10	14%	16	9%	-3%
CN(C)c1ccccc1	-13%	x	11%	5	-5%	-20%
Cn1nc(-c2ccccc2)nc2c(=O)n(C)c(=O)nc1-2	0.56µM*	-89*	x	x	x	1µM*
O=C(CSc1nc2ccccc2c(=O)n1-c1ccc(Cl)c(Cl)c1)Nc1ccc2c(c1)CCC2	u	x	9%	8	7%	-4%
CCCN(CCC)C1Cc2cc(OC)c(OC)cc2C1	-2%	-6	9%	-4	-8%	-17%
CS(=O)(=O)NCc1nnc2n1-c1ccc(Cl)cc1C(c1ccccc1)=NC2	12%	27	22%	16	25%	-3%
COC(=O)C1=C(c2ccc(C(C)=O)cc2)C[C@@H]2CC[C@H]1N2C(=O)NCCOc1ccccc1Cl	-21%	-5	7%	0	5%	-21%
OCCNc1c2c(nc3ccccc13)CCCC2	1%	-3	3%	-28	12%	-1%
CCCCCCC(C)(C)c1ccc([C@@H]2C[C@H](O)CC[C@H]2CCCO)c(O)c1	13µM*	-14	2.6µM*	-67*	4.6µM*	10µM*!
Cc1ccc(N2C(=O)NC(=O)/C(=C\c3cc(C)n(-c4ccc(C(=O)O)cc4)c3C)C2=O)cc1	0%	-1	-12%	-5	-2%	1%
Cc1ccccc1[N+](=O)[O-]	2%	5	x	26	x	-10%
CCCOC(=O)c1ccc(-[n+]2c(-c3ccccc3)cc(-c3ccccc3)cc2-c2ccccc2)cc1	u	8	21µM*	-86*	12µM*	-41%
COc1ccc(OCC(=O)N2CCN(CCc3ccccn3)CC2)cc1	-3%	x	x	x	x	15%
NC(Cc1ccc(F)cc1)c1csc(Nc2ncccn2)n1 (centres undefined)	u	x	5.8µM*	-25	6.5µM*	-23%
O=c1[nH]c2ccccc2n1C1CCN(CCCC(c2ccc(F)cc2)c2ccc(F)cc2)CC1	-10%	-11	16µM*	-80*	18µM*	-18%
Nc1c(C(=O)NCc2ccco2)c2nc3ccccc3nc2n1CCN1CCCCC1	u	6	u	-63*	u	-51%
CCOc1cc2c(cc1OCC)-n1cccc1C(c1c(O)cccc1OC)NC2 (centres undefined)	0%	-1	21µM*	-68*	21µM*	-13%
COC(=O)C1=C(c2ccc(Cl)c(C(F)(F)F)c2)C[C@@H]2CC[C@H]1N2C(=O)NC1CCCCC1	u	-4	-29%	-52*	u	-8%
COc1ccc(CNCCc2c[nH]c3ccccc23)c(OC)c1OC	-1%	-19	-2%	-58*	u	-37%
COc1ccc(C(CNC(=O)Cc2ccc(Cl)c(Cl)c2)N(C)C)cc1 (centres undefined)	6%	4	-19%	-51*	-11%	-33%
CC[C@H](C)[C@@H](C(=O)N1CCCC1c1nccs1)N(C)C(=O)[C@H](CC(C)C)N(C)C(=O)[C@H](Cc1ccc(OC)cc1)N(C)C(=O)/C=C(\C)OC (some centres undefined)	u	16	-4%	73	-6%	-22%
C#C[C@]1(O)CC[C@H]2[C@@H]3[C@H](O)C[C@H]4C[C@@H](O)CC[C@]4(C)[C@H]3CC[C@@]21C	-2%	x	-2%	12	-1%	15%
Clc1ccc(C(c2ccc(Cl)cc2)n2cc[n+](CC(OCc3ccc(Cl)cc3Cl)c3ccc(Cl)cc3Cl)c2)cc1 (centres undefined)	18µM*	-14	5.2µM*	-108*	5.8µM*	13µM*
COc1cccc(OC)c1CN1CCCC(C(=O)c2cccc(Cl)c2)C1 (centres undefined)	u	-7	-19%	u	-13%	-34%
SMILES	TGFb inhibitor	Giardia killer	HT1080-NT tox	IL1B secr inh	HT1080 IDH1KD tx	HepG2 viability
O=C(NC1CN2CCC1CC2)c1cc(Cl)c([N+](=O)[O-])c2nc[nH]c12 (centres undefined)	u	-6	6%	-104*	4%	-38%
CC(=O)O[C@@H]1/C=C/[C@](C)(O)C[C@@H](C)C/C=C/[C@H]2[C@H](O)C(C)=C(C)[C@H]3[C@H](Cc4ccccc4)NC(=O)[C@@]123	7%	-9	2.6µM*	10	u	-36%
CN(C)C(=O)O/N=C(\N)COc1ccc(C(C)(C)C)cc1	u	-1	12µM*	-23	21µM*	-98%
O=C(NCCN1CCC2(CC1)C(=O)NCN2c1cccc(F)c1)c1ccc2ccccc2c1	x	x	15µM*	u	21µM*	x
CNC(=O)Oc1ccc(-c2cn3cc(C)ccc3n2)cc1	-26%	-108*	-11%	u	-29%	-61%
Cc1cc(NC(=O)CCl)no1	u	-7	u	-100*	u	-37%
CC(C)OC(=O)c1c(N)n(Cc2ccco2)c2nc3ccccc3nc12	21%	-21	-2%	-19	1%	9%
CC(C)CCn1c(N)c(C(=O)NCc2cccs2)c2nc3ccccc3nc21	-1%	11	10%	u	2%	-1%
CCC1CO/C(=C(\C(Cl)=C(Cl)Cl)[N+](=O)[O-])N1Cc1ccc(Cl)nc1 (centres undefined)	10%	4	18%	64	13%	9%
O=C1NC(=O)C(C2CCOC2=O)N1 (centres undefined)	11%	x	0%	6	-4%	0%
CC1(C)C[C@H]2C=C(C=O)[C@]3(C=O)C[C@]3(C)[C@H]2C1	u	-2	16µM*	-108*	12µM*	10µM*
CN1CCc2cccc3c2[C@H]1Cc1ccc(O)c(O)c1-3	u	0	21µM*!	-9	33µM*	-21%
C=C1C(=O)O[C@H]2C[C@@H](C)[C@@H]3C=CC(=O)[C@@]3(C)C[C@H]12	4.5µM*	-27	u	-111*	8.2µM*	7.9µM*
CCNCCNc1ccc([N+](=O)[O-])c2cccnc12	-25%	17	-30%	-61*	-22%	-27%
Cc1[nH]c2ccccc2c1CCNCc1cccnc1	-3%	-3	11%	-5	10%	6%
CC[C@@H](C)[C@H](C(CC(=O)N1CCCC1[C@@H](OC)[C@H](C)C(=O)N[C@H](Cc1ccccc1)c1nccs1)OC)N(C)C(=O)[C@H](NC(=O)[C@@H](C(C)C)N(C)C)C(C)C (some centres undefined)	-62%	u	0.26µM*	41	u	-22%
O=C(O)c1ccc(-[n+]2c(-c3ccccc3)cc(-c3ccccc3)cc2-c2ccccc2)cc1	24%	11	6%	21	16%	21%
Cc1ccc(C)c(N2CCN(C(=O)C3CCCN(S(=O)(=O)c4cccc5nsnc45)C3)CC2)c1 (centres undefined)	u	x	x	x	x	-18%

Source: PubChem BioAssay
